We go through four compounds from PubChem BioAssay (EPA / NIEHS).

Results filed as inconclusive are left out. Activity calls are given as the source filed them. How the source made its calls, unless noted: active means hit-call score of the fitted dose curve at least 0.9, where 1 is the maximum; inactive means score below 0.9.

A short description of test [1]: ATG_PPRE_CIS: Attagene CIS-FACTORIAL HepG2 Assay for human Peroxisome Proliferator-activated Response Element (PPRE) (AID 2282958). Conditions: HepG2 PPRE cis-element reporter, Attagene transcription factor profiling; actives raise or lower the signal. Summed up:
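HepG2 cells transiently transfected with multiplexed cis-element reporter units measure endogenous transcription factor activity. After 24 h compound exposure, reporter mRNA is quantified by RT-PCR, 6-FAM labeling, HpaI digestion and capillary electrophoresis; bidirectional fits are made against DMSO baseline.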

A short description of test [2]: ATG_RORE_CIS: Attagene CIS-FACTORIAL HepG2 Assay for human RAR-related Orphan Receptor Element (RORE) (AID 2282959). Conditions: HepG2 Attagene cis-factorial RORE reporter, mRNA; actives raise or lower the signal. The procedure, abridged:
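HepG2 cells transiently transfected with multiple cis-element reporter transcription units, exposed to chemical for 24 h. Reporter mRNA quantified by RT-PCR, 6-FAM primer-extension labeling, HpaI digestion and capillary electrophoresis; bidirectional fit versus DMSO baseline.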

The nature of test [3]: ATG_Sox_CIS: Attagene CIS-FACTORIAL HepG2 Assay for human SRY-box transcription factor (SOX) (AID 2282960). Conditions: HepG2 Attagene cis-factorial SOX reporter, mRNA; actives raise or lower the signal. Summed up:
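HepG2 cells transiently transfected with cis-element-driven multiple reporter transcription units, dosed 24 h; reporter mRNA measured by RT-PCR, FAM labelling, HpaI digestion and capillary electrophoresis. Bidirectional fit versus DMSO baseline.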

Test [4] concerns the target Transcription factor Sp1 (Homo sapiens) (UniProt P08047). Nature of the test: ATG_Sp1_CIS: Attagene CIS-FACTORIAL HepG2 Assay for human Specificity Protein 1 (Sp1) (AID 2282961). Conditions: HepG2 Sp1 cis-reporter transcription, actives raise or lower the signal. The procedure, abridged: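 HepG2 cells transiently transfected with multiple reporter transcription units driven by cis-regulatory elements; Sp1-responsive reporter mRNA measured 24 h after dosing by RT-PCR and capillary electrophoresis fluorescence, fitted bidirectionally against DMSO baseline.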

Test [5] is described as follows: ATG_SREBP_CIS: Attagene CIS-FACTORIAL HepG2 Assay for human Sterol Regulatory Element Binding (SREBP) (AID 2282962). Conditions: HepG2 Attagene cis-factorial SREBP reporter, mRNA; actives raise or lower the signal. Summed up: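 mRNA induction of transfected cis-promoter reporters in HepG2 cells, 24 h post-dose. Detection: RT-PCR with 6-FAM-labelled products, HpaI digest, capillary electrophoresis. DMSO served as negative control and baseline.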

The target in test [6] is Signal transducer and activator of transcription 3 (Homo sapiens) (UniProt P40763). The test can be described thus: ATG_STAT3_CIS: Attagene CIS-FACTORIAL HepG2 Assay for human Signal Transducer and Activator of Transcription 3 (STAT3) (AID 2282963). Conditions: HepG2, Attagene cis-factorial STAT3 reporter transcription; actives raise or lower the signal. The procedure, abridged:
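HepG2 cells transiently transfected with multiple cis-element-driven reporter units report endogenous transcription factor activity. After 24 h compound exposure, reporter mRNA is measured by RT-PCR, 6-FAM labelling, HpaI digestion and capillary electrophoresis. Fitted bidirectionally versus DMSO.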

The nature of test [7]: ATG_TA_CIS: Attagene CIS-FACTORIAL HepG2 Assay for human TA Basal Promoter (AID 2282964). Conditions: HepG2 Attagene CIS-factorial TA basal promoter reporter; actives raise or lower the signal. The procedure, abridged:
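Background internal-marker endpoint from a 52-component HepG2 cis-reporter panel. Cells treated 24 h; reporter transcripts quantified via RT-PCR and CE fluorescence against DMSO baseline.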

Test [8] can be described thus: ATG_TCF_b_cat_CIS: Attagene CIS-FACTORIAL HepG2 Assay for human T-Cell-Factor with beta-catenin (TCF/b-cat) (AID 2282965). Conditions: HepG2 TCF/beta-catenin cis-reporter transcription, actives raise or lower the signal. Summed up: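 HepG2 cells transiently transfected with cis-promoter-driven multiplexed reporter units; reporter mRNA measured 24 h after dosing by RT-PCR, FAM labelling, HpaI digestion and capillary electrophoresis. Bidirectional fitting relative to DMSO baseline.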

Test [9] in a line: ATG_TAL_CIS: Attagene CIS-FACTORIAL HepG2 Assay for human TAL Basal Promoter (AID 2282966).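 Further: background control endpoint measuring basal TAL promoter reporter mRNA not a specific factor.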 Conditions: HepG2 Attagene cis-factorial TAL promoter reporter; actives raise or lower the signal. The procedure, abridged:
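HepG2 cells were transiently transfected with promoter-driven multiplexed reporter units and dosed for 24 h. Reporter mRNA was measured by RT-PCR with capillary electrophoresis fluorescence; bidirectional fits used DMSO as baseline, serving as a background control.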

The nature of test [10]: ATG_TGFb_CIS: Attagene CIS-FACTORIAL HepG2 Assay for human Transforming Growth Factor (TGF) (AID 2282967). Conditions: HepG2 Attagene CIS TGFb reporter, mRNA transcription; actives raise or lower the signal. Summed up:
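Liver HepG2 line, cis-factorial reporter panel, 24 h dosing. Quantitation: RT-PCR products labeled with 6-FAM, cut with HpaI, resolved by capillary electrophoresis; DMSO-referenced bidirectional analysis.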

Test [11] in a line: ATG_VDRE_CIS: Attagene CIS-FACTORIAL HepG2 Assay for human Vitamin D Receptor Element (VDRE) (AID 2282968). Conditions: HepG2 VDRE cis-reporter transcription, actives raise or lower the signal. The procedure, abridged: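 Transiently transfected HepG2 cells carrying cis-regulated reporter transcription units were exposed for 24 h. Reporter mRNA was measured by RT-PCR with fluorescent labelling and capillary electrophoresis, and fitted in both directions against DMSO.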

For test [12], the target named is Steroid hormone receptor ERR1 (Homo sapiens) (UniProt P11474). The test can be described thus: ATG_ERRa_TRANS: Attagene TRANS-FACTORIAL HepG2 Assay for human Estrogen-Related Receptor alpha (ERRa) (AID 2282971; active means hit-call score of the fitted dose curve at least 0.9, where 1 is the maximum). Conditions: HepG2 Attagene TRANS reporter, ERRa transactivation. Summed up:
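HepG2 cells transiently transfected with multiplexed GAL4-UAS reporter units reading chimeric ERRa-Gal4 activity; 24 h compound exposure. Reporter mRNA measured by RT-PCR, 6-FAM labelling, HpaI digest and capillary electrophoresis; gain of signal fitted versus DMSO baseline.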

Test [13] addresses X-box-binding protein 1 (Homo sapiens) (UniProt P17861). The test can be described thus: ATG_Xbp1_CIS: Attagene CIS-FACTORIAL HepG2 Assay for human X-box Binding Protein 1 (XBP1) (AID 2282972). Conditions: HepG2 XBP1 cis-element reporter, Attagene multiplex; actives raise or lower the signal. Summed up:
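Fluorescence-labelled cDNA fragments from reporter transcripts, separated by capillary electrophoresis, give the signal. Source: HepG2 cells transfected with promoter-driven reporter units, harvested 24 h post-dose. DMSO served as reference for bidirectional curve fitting.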

The nature of test [14]: ATG_M_19_TRANS: Attagene TRANS-FACTORIAL HepG2 Assay for M19 Transcription Factor (Internal Marker) (AID 2282974; active means hit-call score of the fitted dose curve at least 0.9, where 1 is the maximum). Conditions: HepG2 Attagene TRANS-FACTORIAL M19 internal marker reporter. Summed up:
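HepG2 cells transiently transfected with multiple GAL4-UAS reporter transcription units were exposed to chemicals for 24 h. Reporter mRNA was read by RT-PCR, 6-FAM primer extension, HpaI digestion and capillary electrophoresis; gain of signal fitted relative to DMSO.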

Test [15] can be described thus: ATG_GAL4_TRANS: Attagene TRANS-FACTORIAL HepG2 Assay for GAL4 (Internal Marker) (AID 2282976; active means hit-call score of the fitted dose curve at least 0.9, where 1 is the maximum). Conditions: HepG2 Attagene TRANS GAL4 internal marker reporter. Summed up:
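HepG2 cells transiently transfected with multiplexed GAL4-UAS reporter constructs were dosed for 24 h. Reporter mRNA was measured by RT-PCR, 6-FAM primer extension, HpaI digestion and capillary electrophoresis, and gain of signal was fitted relative to DMSO.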

For test [16], the target named is Estrogen receptor (Homo sapiens) (UniProt P03372). Nature of the test: ATG_ERa_TRANS: Attagene TRANS-FACTORIAL HepG2 Assay for human Estrogen Receptor alpha (ERa) (AID 2282970; active means hit-call score of the fitted dose curve at least 0.9, where 1 is the maximum). Conditions: HepG2 Attagene TRANS ERa GAL4 reporter, mRNA. Summed up: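 HepG2 cells transiently transfected with multiplexed GAL4-UAS reporter units; ERa activity read via exogenous chimeric NR-Gal4 protein. After 24 hour compound exposure, reporter mRNA measured by RT-PCR with 6-FAM labelling and capillary electrophoresis; gain-of-signal fitted relative to DMSO.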

Test [17] addresses Glucocorticoid receptor (Homo sapiens) (UniProt P04150). Nature of the test: ATG_GR_TRANS: Attagene TRANS-FACTORIAL HepG2 Assay for human Glucocorticoid Receptor (GR) (AID 2282978; active means hit-call score of the fitted dose curve at least 0.9, where 1 is the maximum;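 further: activators score as hits since higher reporter transcript over DMSO is fitted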). Conditions: HepG2 Attagene TRANS GR reporter, mRNA transcription. The procedure, abridged: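 HepG2 cells transiently transfected with multiplexed reporter units in which chimeric NR-GAL4 proteins drive GAL4-UAS reporters; 24 h compound exposure. Reporter mRNA measured by RT-PCR, 6-FAM labelling, HpaI digestion and capillary electrophoresis; gain-of-signal fitted versus DMSO.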

In test [18] the target is Bile acid receptor (Homo sapiens) (UniProt Q96RI1). The test can be described thus: ATG_FXR_TRANS: Attagene TRANS-FACTORIAL HepG2 Assay for Farnesoid X Receptor (FXR) (AID 2282979; active means hit-call score of the fitted dose curve at least 0.9, where 1 is the maximum;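 further: hits raise reporter mRNA above DMSO so AC50 marks FXR activation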). Conditions: HepG2 Attagene TRANS FXR-GAL4 reporter transcription. The procedure, abridged: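 HepG2 cells transiently transfected with reporter constructs in which a chimeric FXR-GAL4 protein drives a GAL4-UAS reporter; 24 h compound exposure. Reporter mRNA measured by RT-PCR, FAM labelling, HpaI digestion and capillary electrophoresis; gain-of-signal versus DMSO.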
Bile acid receptor (Homo sapiens), sequence (Q96RI1 whole entry, looked up, the tested form may be a part): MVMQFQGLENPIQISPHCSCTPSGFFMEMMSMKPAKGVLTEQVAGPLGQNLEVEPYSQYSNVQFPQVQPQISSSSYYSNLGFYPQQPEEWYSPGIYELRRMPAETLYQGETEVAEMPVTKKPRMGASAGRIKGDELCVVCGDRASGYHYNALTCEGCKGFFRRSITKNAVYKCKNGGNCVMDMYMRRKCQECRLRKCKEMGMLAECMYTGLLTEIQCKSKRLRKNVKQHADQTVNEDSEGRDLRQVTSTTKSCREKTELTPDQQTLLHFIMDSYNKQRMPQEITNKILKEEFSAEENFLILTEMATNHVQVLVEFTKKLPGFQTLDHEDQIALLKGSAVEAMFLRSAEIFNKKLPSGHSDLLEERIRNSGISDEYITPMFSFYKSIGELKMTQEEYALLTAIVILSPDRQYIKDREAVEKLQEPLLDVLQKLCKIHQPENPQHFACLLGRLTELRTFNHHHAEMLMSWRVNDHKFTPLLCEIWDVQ

Transcription factor Sp1 (Homo sapiens), sequence (P08047 whole entry, looked up): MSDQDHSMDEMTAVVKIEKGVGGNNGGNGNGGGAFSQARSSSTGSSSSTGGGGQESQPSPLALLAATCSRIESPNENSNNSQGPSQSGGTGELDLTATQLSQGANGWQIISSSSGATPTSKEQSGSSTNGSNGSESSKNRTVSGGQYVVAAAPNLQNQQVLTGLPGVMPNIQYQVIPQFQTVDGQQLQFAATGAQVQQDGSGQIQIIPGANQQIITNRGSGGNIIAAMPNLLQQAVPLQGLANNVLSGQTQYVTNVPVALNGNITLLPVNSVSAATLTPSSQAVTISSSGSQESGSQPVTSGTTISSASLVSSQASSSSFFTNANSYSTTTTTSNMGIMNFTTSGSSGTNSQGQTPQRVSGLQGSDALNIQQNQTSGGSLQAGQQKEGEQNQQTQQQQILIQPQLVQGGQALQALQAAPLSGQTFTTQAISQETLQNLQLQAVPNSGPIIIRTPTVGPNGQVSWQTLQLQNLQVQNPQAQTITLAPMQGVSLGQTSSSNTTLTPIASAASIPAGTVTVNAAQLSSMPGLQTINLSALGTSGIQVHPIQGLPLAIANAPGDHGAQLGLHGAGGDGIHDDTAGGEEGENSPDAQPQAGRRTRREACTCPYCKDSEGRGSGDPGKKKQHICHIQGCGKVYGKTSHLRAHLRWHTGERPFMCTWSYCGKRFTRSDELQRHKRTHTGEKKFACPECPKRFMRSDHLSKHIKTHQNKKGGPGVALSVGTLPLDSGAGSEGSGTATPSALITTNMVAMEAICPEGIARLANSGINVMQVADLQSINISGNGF
X-box-binding protein 1 (Homo sapiens), sequence (P17861 whole entry, looked up, the tested form may be a part): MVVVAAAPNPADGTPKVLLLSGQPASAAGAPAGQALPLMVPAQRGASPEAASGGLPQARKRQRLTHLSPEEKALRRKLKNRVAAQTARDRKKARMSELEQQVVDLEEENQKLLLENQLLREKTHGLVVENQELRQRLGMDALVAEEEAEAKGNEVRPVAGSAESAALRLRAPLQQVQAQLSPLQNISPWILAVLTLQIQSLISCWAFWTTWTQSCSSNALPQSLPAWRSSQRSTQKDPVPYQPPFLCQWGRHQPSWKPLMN
Estrogen receptor (Homo sapiens), sequence (P03372 whole entry, looked up, the tested form may be a part): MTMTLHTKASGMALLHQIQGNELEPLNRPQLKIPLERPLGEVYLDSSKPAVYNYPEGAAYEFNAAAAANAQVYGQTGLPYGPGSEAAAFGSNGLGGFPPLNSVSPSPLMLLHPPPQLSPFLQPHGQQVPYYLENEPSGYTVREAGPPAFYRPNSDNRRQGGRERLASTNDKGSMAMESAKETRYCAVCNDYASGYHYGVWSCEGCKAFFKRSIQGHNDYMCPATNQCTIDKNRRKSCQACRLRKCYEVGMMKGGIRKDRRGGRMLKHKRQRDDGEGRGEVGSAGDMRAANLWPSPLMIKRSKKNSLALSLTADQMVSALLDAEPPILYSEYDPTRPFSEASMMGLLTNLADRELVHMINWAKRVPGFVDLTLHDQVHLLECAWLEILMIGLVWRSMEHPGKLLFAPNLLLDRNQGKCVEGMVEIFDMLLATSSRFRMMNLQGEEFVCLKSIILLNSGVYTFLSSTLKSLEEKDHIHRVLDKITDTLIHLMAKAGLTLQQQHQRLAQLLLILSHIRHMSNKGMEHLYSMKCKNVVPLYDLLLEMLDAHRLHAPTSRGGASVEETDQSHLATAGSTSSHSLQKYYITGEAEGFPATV
Glucocorticoid receptor (Homo sapiens), sequence (P04150 whole entry, looked up, the tested form may be a part): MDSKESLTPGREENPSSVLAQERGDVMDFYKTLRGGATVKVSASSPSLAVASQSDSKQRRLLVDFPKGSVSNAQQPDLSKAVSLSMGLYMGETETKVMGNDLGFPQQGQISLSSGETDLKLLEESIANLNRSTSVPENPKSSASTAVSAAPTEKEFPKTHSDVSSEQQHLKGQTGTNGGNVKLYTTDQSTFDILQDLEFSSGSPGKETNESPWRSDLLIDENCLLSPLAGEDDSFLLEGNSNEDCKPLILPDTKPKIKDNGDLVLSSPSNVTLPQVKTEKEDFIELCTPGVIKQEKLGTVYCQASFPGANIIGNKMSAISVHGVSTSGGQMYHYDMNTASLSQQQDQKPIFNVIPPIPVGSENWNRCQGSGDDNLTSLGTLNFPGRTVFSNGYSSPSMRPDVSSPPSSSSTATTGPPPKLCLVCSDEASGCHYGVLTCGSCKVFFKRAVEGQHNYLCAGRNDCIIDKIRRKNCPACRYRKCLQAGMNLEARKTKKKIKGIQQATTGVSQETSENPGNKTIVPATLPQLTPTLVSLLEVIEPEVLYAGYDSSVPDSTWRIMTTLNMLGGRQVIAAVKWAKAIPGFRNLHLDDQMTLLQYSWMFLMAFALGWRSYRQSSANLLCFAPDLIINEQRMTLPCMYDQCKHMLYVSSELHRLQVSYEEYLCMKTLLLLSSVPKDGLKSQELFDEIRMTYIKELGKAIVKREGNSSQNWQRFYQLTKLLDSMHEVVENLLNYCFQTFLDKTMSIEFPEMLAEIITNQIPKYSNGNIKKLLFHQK
Signal transducer and activator of transcription 3 (Homo sapiens), sequence (P40763 whole entry, looked up): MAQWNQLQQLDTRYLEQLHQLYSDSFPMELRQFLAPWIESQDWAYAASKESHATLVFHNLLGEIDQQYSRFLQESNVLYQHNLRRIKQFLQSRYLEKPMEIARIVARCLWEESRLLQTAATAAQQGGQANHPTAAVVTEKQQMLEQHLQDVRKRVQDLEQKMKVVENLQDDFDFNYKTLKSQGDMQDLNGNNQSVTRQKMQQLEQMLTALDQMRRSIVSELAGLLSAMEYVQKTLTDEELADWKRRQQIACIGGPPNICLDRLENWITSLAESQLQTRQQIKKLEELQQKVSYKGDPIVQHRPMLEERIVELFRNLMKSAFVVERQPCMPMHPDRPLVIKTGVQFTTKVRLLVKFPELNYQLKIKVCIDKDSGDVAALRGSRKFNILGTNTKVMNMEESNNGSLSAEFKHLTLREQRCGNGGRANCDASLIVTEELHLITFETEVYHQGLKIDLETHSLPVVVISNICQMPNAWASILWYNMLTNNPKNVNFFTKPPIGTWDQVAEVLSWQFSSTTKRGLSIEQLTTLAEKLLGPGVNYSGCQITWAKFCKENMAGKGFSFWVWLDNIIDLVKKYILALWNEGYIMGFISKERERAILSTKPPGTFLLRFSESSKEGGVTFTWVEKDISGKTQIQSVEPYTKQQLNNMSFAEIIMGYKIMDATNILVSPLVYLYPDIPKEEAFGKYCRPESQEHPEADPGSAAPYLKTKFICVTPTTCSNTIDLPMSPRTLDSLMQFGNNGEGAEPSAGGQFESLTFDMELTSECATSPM
Steroid hormone receptor ERR1 (Homo sapiens), sequence (P11474 whole entry, looked up, the tested form may be a part): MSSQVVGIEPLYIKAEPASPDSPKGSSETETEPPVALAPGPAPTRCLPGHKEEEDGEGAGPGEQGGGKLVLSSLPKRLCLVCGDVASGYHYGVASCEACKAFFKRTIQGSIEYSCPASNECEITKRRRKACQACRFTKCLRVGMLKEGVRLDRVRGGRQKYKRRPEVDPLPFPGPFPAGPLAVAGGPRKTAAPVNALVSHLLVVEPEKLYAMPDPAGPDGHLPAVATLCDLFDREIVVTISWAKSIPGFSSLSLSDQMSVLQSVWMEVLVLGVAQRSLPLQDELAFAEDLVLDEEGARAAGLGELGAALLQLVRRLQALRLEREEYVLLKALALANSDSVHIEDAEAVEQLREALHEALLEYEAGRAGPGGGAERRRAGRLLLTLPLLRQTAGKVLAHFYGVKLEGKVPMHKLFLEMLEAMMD

On to `CCCCOCCOC(C)=O`, for which the compound was classed as inactive in test [1], in [2], in test [3], in test [4], in test [5] and in test [6]. Further, the outcome in test [7], in [8], in test [9], in [10], in [11] and in test [12] was inactive. Besides, the call in [13], in test [14] and in [15] was inactive.

On to `CNC`, for which the compound was called inactive in [1], in [2], in test [3], in test [4], in test [5] and in test [6]. The outcome in test [7], in test [8], in test [9], in [10], in [11] and in test [16] was inactive. In addition, the compound was classed as inactive in test [13], in test [14], in test [15] and in [17].

Turning to `CC(=O)c1cc(C(C)(C)C)cc2c1CCC2(C)C`, the AC50 in test [1] was 29.4 µM (active); in [4], 69.3 µM (active); in test [5], 54.4 µM (active); in test [11] it was 25.6 µM (active); in test [13], 75.2 µM (active). For the same compound, the call in [2], in [3], in test [7], in test [8], in [9] and in test [10] was inactive. Besides, the result in test [16], in test [12] and in [14] was inactive.

Consider `O=C(Cl)c1ccc(Cl)cc1`, for which the outcome in test [1], in test [2], in test [3], in test [4], in test [5] and in test [7] was inactive. The outcome in test [8], in test [9], in [10], in test [11], in test [16] and in [13] was inactive. Moreover, the result in test [14], in test [15], in test [17] and in [18] was inactive.
